FEN1 inhibitor = blocks human flap endonuclease 1 | P39748 | Recombinant FEN1 flap cleavage, fluorescence, 15 min | Potency, µM (titrated, usually from 114 µM), for the others: at the highest dose activity change, negative = inhibition, usual class: inhibitors | 0.35% of 390,000 active | AID 588795; note: % is set by controls: 0 for no effect and ±100 for the full control effect; nearly all actives have a fitted effect of over 65% in size
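Steps: FEN1 (10 nM) dispensed; compound added by pin tool; 15 min at room temperature; substrate added to 50 nM final; reads at 0 min and 15 min; data normalized and fitted (four-parameter Hill).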
Pol eta inh-1 = blocks human DNA polymerase eta activity; Q9Y253; recombinant Pol eta, fluorescent DNA replication assay; Potency, µM (titrated, usually from 114 µM), for inactives: at the top dose activity change, negative = inhibition, most hits filed as inhibitors; 1.2% of 390,000 active; AID 588591; note: % is set by controls: 0 for no effect and ±100 for the full control effect
Target sequence (Q9Y253 whole entry, looked up): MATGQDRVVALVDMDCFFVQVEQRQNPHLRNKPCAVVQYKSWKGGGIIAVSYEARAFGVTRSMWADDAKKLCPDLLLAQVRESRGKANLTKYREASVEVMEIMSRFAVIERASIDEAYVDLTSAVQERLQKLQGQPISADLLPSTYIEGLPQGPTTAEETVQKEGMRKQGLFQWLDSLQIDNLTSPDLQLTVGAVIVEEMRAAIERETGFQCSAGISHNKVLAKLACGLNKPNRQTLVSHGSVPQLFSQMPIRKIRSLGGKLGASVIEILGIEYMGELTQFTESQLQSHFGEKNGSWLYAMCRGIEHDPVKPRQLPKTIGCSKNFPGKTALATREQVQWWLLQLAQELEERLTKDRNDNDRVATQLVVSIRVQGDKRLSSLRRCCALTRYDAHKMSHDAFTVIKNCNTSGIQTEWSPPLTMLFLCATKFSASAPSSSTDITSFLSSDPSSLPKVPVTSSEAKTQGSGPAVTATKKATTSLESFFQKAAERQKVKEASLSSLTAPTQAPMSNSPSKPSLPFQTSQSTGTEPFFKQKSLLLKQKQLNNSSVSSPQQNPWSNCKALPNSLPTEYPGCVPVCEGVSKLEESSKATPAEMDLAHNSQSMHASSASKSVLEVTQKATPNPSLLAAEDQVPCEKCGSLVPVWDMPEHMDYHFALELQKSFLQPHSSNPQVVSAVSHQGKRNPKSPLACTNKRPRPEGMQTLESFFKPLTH
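Fluorescent replication assay: 50 nM final substrate added after a 15 min room-temperature compound preincubation with 10 nM enzyme. Signal taken at 0 min and again at 10 min.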
Pol kappa inh-1 = blocks human DNA polymerase kappa activity; Q9UBT6; purified Pol kappa, fluorescent DNA synthesis assay, 10 min; Potency, µM (highest dose often 107 µM), inactives show at the highest dose activity, negative = inhibition, usual class: inhibitors; 0.53% of 400,000 active; AID 588579; note: % is set by controls: 0 for no effect and ±100 for the full control effect
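Activity was followed as the change in fluorescence between reads at 0 and 10 min after starting the reaction with 50 nM substrate. Beforehand, 10 nM polymerase had been preincubated with compound for 15 min at room temperature.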
Pol iota inh = DNA polymerase iota (human) inhibition; 1% of 390,000 active; Pol iota fluorescent replication assay, 10 min; Potency, µM (highest dose often 115 µM), without a hit: at the top dose activity, negative = inhibition, usual class: inhibitors
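Pol iota at 10 nM preincubated 15 min with compounds at room temperature; reaction started with fluorescent substrate, 50 nM final. Fluorescence read kinetically at 0 and 10 min; buffer-only wells as negative control.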
TDP1 inh = TDP1 (human) enzyme inhibition. recombinant TDP1, AlphaScreen DNA substrate cleavage. 0.28% of 350,000 active. Q9NUW8. Potency, µM (top dose mostly 130 µM), for inactives: top-dose activity change, negative = inhibition, most hits filed as inhibitors; note: % is set by controls: 0 for no effect and ±100 for the full control effect; nearly all actives have a fitted effect of over 40% in size
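Here, a 5' biotin and 3' phosphotyrosine-FITC DNA oligonucleotide reports Tdp1 activity: intact substrate bridges AlphaScreen beads, while cleavage leaves a 3' phosphate and drops signal. All incubations at room temperature.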
Pol beta inh = blocks human DNA polymerase beta activity; P06746; Potency, µM (titrated, usually from 114 µM), without a hit: at the highest dose activity change, negative = inhibition, actives largely listed as inhibitors; Pol beta primer extension/strand displacement, fluorescence kinetic; 1.3% of 340,000 active; note: % is set by controls: 0 for no effect and ±100 for the full control effect
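Pol beta (10 nM) was preincubated with compound for 15 min at room temperature. The reaction was then started with 50 nM substrate and read immediately and after a further 10 min at room temperature.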
Pol iota confirm = Inhibitors of human DNA polymerase iota, confirmation. shares compounds with Pol kappa inh-1. Pol iota primer extension, TAMRA/BHQ fluorescence. Potency, µM, usual class: inhibitors. 77% of 1,500 active. AID 720496
Pol kappa inh-2 = Pol kappa (human) inhibition, cherry-pick confirmation. shares compounds with Pol eta inh-1. purified Pol-kappa, fluorescent strand-displacement substrate. Potency, µM, usual class: inhibitors. 76% of 920 active. AID 720501
Pol eta inh-2 = Pol eta (human) inhibition, cherry-pick confirmation; shares compounds with Pol eta inh-1; 64% of 2,600 active; Potency, µM, actives largely listed as inhibitors; AID 720502; Pol eta primer extension, TAMRA/BHQ fluorescence, 10 min
* = called active by the depositor; u = inconclusive; x = not tested or not shown; ! = a repeat was not active; [ ] = another dose, or the depositor's remark. Compounds with a hit are over-represented: about 2.4% of the library has one in this group of screens. Calls come from the whole dose curve; as a rule, active = well fitted curve in the direction sought with a large enough effect; inconclusive = small, poorly fitted or top-dose-only effect, or another doubt; inactive = no such curve, though single readings can be large; an effect the other way counts as inactive or inconclusive. Potency is the fitted concentration of half-maximal effect.

SMILES	FEN1 inhibitor	Pol eta inh-1	Pol kappa inh-1	Pol iota inh	TDP1 inh	Pol beta inh	Pol iota confirm	Pol eta inh-2	others
O/C=c1\ccc2cccc3nc(C(F)(F)F)nc1c23	79µM*	25µM*	u	0.89µM*	x	3.2µM*	67*	48*	Pol kappa inh-2=u
CCNc1nc(NCC)n2c(SCC(=O)Nc3ccc(F)cc3)nnc2n1	0%	14µM*	u	20µM*	6%[0.505 µM]	x	x	67*	Pol kappa inh-2=60*
CCC(C)NC(=O)Cn1c(=O)n(-c2ccc(C)cc2)c(=O)c2ccccc21 (stereo not given)	-5%	3%	-4%	3%	-1%	-5%	x	x
N#Cc1ccccc1S(=O)(=O)N1CCN(C(=O)c2cc3c(s2)CCC3)CC1	-8%	20µM*	u	u	5µM*	x	u	u	Pol kappa inh-2=u
Oc1ccc(/C=N/NC(=S)Nc2cccnc2)c(O)c1O	4.5µM*	u	2.2µM*	u	x	u	2.7*	3*	Pol kappa inh-2=3*
CC(=O)N(C1=C(O)c2ccccc2C(=O)C1=O)C1CCCCC1	-10%	6%	-8%	29%	-3%	21%	x	x
COc1ccccc1CNC(=O)Cn1ncc2c(=O)oc3ccc(C)cc3c21	-2%	-21%	-19%	21%	6%	-21%	x	x
Cc1c(C(=O)O)sc2nc(CSc3nnc(-c4ccc(F)cc4)n3C)[nH]c(=O)c12	-7%	35µM*	-30%	u	-5%	1%	x	u
O=c1cc(-c2ccc(O)c(O)c2)oc2c1ccc1ccccc12	u	3.2µM*	35µM*	10µM*	-4%	x	27*	4.8*	Pol kappa inh-2=21*
CCc1ccccc1Nc1nn2c(=O)c3ccc(C(=O)NCc4cccs4)cc3nc2s1	-16%	u	0%[60.1 µM]	79µM*	x	8.9µM*	u	x	Pol kappa inh-2=u
CCOc1ccc(/C=C2\SC(=S)N(N3C(=O)C4CC4C3=O)C2=O)cc1 (stereo not given)	0%	-15%	-12%	24%	7%	0%	x	x
CCOC(=O)c1ccc(N/N=C/c2cc(Br)cc([N+](=O)[O-])c2O)cc1	0%	25µM*	1%	100%	11%	-27%	67*	u
CCN(Cc1ccccc1)C(=O)c1cc(S(=O)(=O)N2CCOCC2)cn1C	-11%	3%	2%	-22%	x	13%	x	x
O=C(O)COc1ccccc1/C=N/NC(=O)/C(=C\c1ccc2c(c1)OCO2)NC(=O)c1ccccc1	-14%	u	-8%	u	3%	-15%	42*	u
C#CCOCCOCCOCCNc1nc(N2CCN(C(=O)CCCCCCCCCCNC(=O)[C@H](CO)n3cc(CCCCCN)nn3)CC2)nc(N2CCN(C(=O)CCCCCCCCCCNC(=O)[C@H](CCCN=C(N)N)n3cc(C[C@@H](C)CC)nn3)CC2)n1	x	x	x	x	14%	x	x	x
COc1ccc(C(=O)CSc2nnc(-c3ccco3)n2CC2CCCO2)cc1 (stereo not given)	-3%	3%	0%	u	-2%	27%	x	x
COc1cc(NS(=O)(=O)c2ccc(NC(=S)NC(=O)c3sc4ccccc4c3Cl)cc2)nc(OC)n1	-5%	-11%	-5%	20%	1%	29%	x	x
CC(C)(C)C1CCc2oc3ccc(NS(=O)(=O)c4ccc(C(=O)O)cc4)cc3c2C1 (stereo not given)	-22%	u	u	u	-3%	u	x	x	Pol kappa inh-2=u
CC1CCCN(S(=O)(=O)c2ccc(NC(=O)Cn3nnc(-c4ccccc4F)n3)cc2)C1 (stereo not given)	1%	-23%	-18%	4%	11%	7%	x	x
NC(=O)Cn1c(=O)n(Cc2ccco2)c(=O)c2c3c(sc21)CCCCC3	-12%	40µM*	25µM*	u	x	10µM*	u	u
Cc1ccccc1OCC(=O)OCc1cc(=O)n2nc(C3CCCCC3)sc2n1	-4%	-17%	-22%	7%	5%	-22%	x	x
Cc1ccccc1-n1nnnc1SCC(=O)NCC1CCCO1 (stereo not given)	2%	-2%	-15%	140%	2%	15%	x	x
O=C(O)c1ccc(-n2cccc2/C=C2\SC(=O)N(Cc3cccc(Cl)c3)C2=O)cc1	x	x	x	x	x	x	u	30*
Cc1ccccc1NC(=O)CN1C(=O)S/C(=C\c2cccn2-c2cccc(C(=O)O)c2)C1=O	u	3.5µM*	25µM*	u	50µM*	-87%	42*	48*
CC(=O)N1CCC2(CC1)CCN(c1ccccn1)CC2	x	x	9%[60.1 µM]	x	x	x	x	x
SMILES	FEN1 inhibitor	Pol eta inh-1	Pol kappa inh-1	Pol iota inh	TDP1 inh	Pol beta inh	Pol iota confirm	Pol eta inh-2	others
COc1ccc2[nH]c(=O)cc(C(=O)O)c2c1	-11%	14µM*	u	u	22µM*	18µM*	u	27*	Pol kappa inh-2=11*
O=C1c2cc(O)c(O)cc2OC(c2ccc(O)c(O)c2)C1O (stereo not given)	32µM*	14µM*	8.9µM*	3.2µM*	x	x	38*	27*	Pol kappa inh-2=19*
COc1ccc(-n2sc3ccc(F)cc3c2=O)cc1	u	9%	-9%	u	0%	x	x	x
CCOC(=O)CN(C(=O)c1snc(C(N)=O)c1N)C(C(=O)NC1CCCCC1)c1ccc(F)cc1 (stereo not given)	-28%	35µM*	79µM*	u	x	20µM*	42*	u
COc1ccc(-c2noc(CCC(=O)N(C)c3cc(Cl)ccc3OC)n2)cc1	0%	-32%	-28%	56%	-2%	-6%	x	x
N=C1/C(=C\c2ccc(Br)o2)C(=O)N=C2SC(CC(=O)N3CCOCC3)=NN12	u	18µM*	u	16µM*	x	28µM*	u	24*
O=C1C=C(N2CCCCC2)c2ccccc2C1=O	-8%	20µM*	-10%	8.9µM*	x	x	34*	24*
O=Cc1cn(-c2ccccc2)nc1-c1cc2cc(O)ccc2oc1=O	-7%	u	u	22µM*	-9%	56µM*	u	x
O=C(Nc1ccc(F)cc1F)c1ccc2c(O)c(S(=O)(=O)c3ccc(Cl)cc3)c(=O)[nH]c2c1	-17%	6%	-7%	0%	0%	20%	x	x
Cc1ccc(C)c(NC(=O)CN(C)C(=O)c2cccc(-n3cccc3)c2)c1	-18%	5µM*	40µM*	8.9µM*	3%[0.505 µM]	x	17*	27*
COc1ccc(NC(=O)CC2C(=O)N(c3cccc(C)c3)C(=O)N2Cc2cccnc2)cc1 (stereo not given)	3%	-9%	7%	24%	-6%	25%	x	x
